Data on 100 molecules can be found in PubChem BioAssay AID463173 (ICCB-Longwood Screening Facility, Harvard Medical School, 2010).

Molecules are shown by their SMILES. The campaign covered roughly 52,000 compounds. About 4,300 (8.3%) were called active. Cut-off read from the data, not from the text of the source: active = survival mostly below about 52% (no sharp cut-off); inactive = mostly above about 56%. The entries come from a sample that favours actives as a whole.

The assay relates to DeltatarO mutant. The assay can be described thus: S. aureus survival, RN4220 and DeltatarO strains – OD600, teichoic acid synthesis inhibitors, primary screen (AID 463173). The note with it: S. aureus RN4220 wild type/DeltatarO growth, OD600, 18 h, stronger effect = lower value, screened at 18.75 µg/mL (by protocol).
As for `Cc1cccc(N2CCN(S(=O)(=O)c3nnc(NC(=O)c4ccc(Cl)cc4)s3)CC2)c1`, the survival is 54% (inactive).

As for `CC1CCN(S(=O)(=O)c2ccc3c(ccn3CC(=O)NCc3ccccc3F)c2)CC1`, the survival is 54% (inactive).

Take `CC(=O)c1ccc(N2CCN(c3ncnc4onc(C)c34)CC2)cc1`: the survival is 55% (inactive).

Consider `COc1ccc(Cl)cc1NC(=O)c1c(NCc2sccc2C)sc2c1CCCC2`, for which the survival is 71% (inactive).

As for `CCc1cccc(C)c1NC(=O)C1CCN(c2nnc(C)c3c(C)n(-c4ccccc4)nc23)CC1`, the survival is 77% (inactive).

As to `CCCC(=O)Nc1nnc(SCc2cc(=O)c3ccc(C)cc3[nH]2)s1`, the survival is 122% (inactive).

Regarding `Cc1cccc(C(=O)Nc2c(-c3ccc(F)cc3)nc3ccccn23)c1`, the survival is 91% (inactive).

`Cc1cc2cc(CCNS(=O)(=O)c3ccc(Br)cc3)c(=O)[nH]c2cc1C`: the survival was 48% (inactive).

On to `Cc1nc(SCC(=O)Nc2ccccc2Cl)cc(-c2ccccc2)n1`, for which the survival was 56% (active).

For `Cc1ccc(-c2nnn(CCC(=O)NC(C)(C)C)n2)cc1`, the survival was 91% (inactive).

Regarding `COCCCNC(=O)CSC1=Nc2ccccc2C2=NC(CCC(=O)NCc3ccccc3OC)C(=O)N12` (stereo not given), the survival was 78% (inactive).

In the case of `Cc1ccc(Cn2ccn(Cc3ccc(C)cc3)c(=O)c2=O)cc1`, the survival is 97% (inactive).

Turning to `COc1ccc(-c2nc3c(C#N)c[nH]n3c2NC2CCCC2)cc1`, the survival is 56% (inactive).

On to `COc1ccc(CC(=O)N2CCc3cc(OC)c(OC)cc3C2COc2ccc(F)cc2)cc1` (stereo not given), for which the survival was 67% (inactive).

As for `COc1cccc(NC(=O)Cn2c(=O)n(CC(=O)NCCc3ccccc3)c(=O)c3sccc32)c1`, the survival was 45% (active).

For `O=C(NCCCc1nc2ccccc2n1Cc1ccccc1Cl)c1ccco1`, the survival is 66% (inactive).

In the case of `Cc1ccc(NC(=O)Cn2c(=O)c3ccccc3n3nncc23)cc1`, the survival is 114% (inactive).

On to `Cc1cc(C)cc(NC(=O)CSc2nccn2C2CCCC2)c1`, for which the survival is 94% (inactive).

As to `Cc1cccc(CN2CCC(CNC(=O)c3c(C)oc4ncnc(N5CCCCC5)c34)CC2)c1`, the survival is 77% (inactive).

As for `COc1ccc(NC(=O)CC2C(=O)N(c3ccccc3)C(=O)N2CCc2sccc2C)cc1` (stereo not given), the survival was 65% (inactive).

For `COc1cc(C(=O)OCc2cc(=O)n3nc(C(C)C)sc3n2)cc(OC)c1OC`, the survival is 99% (inactive).

For the molecule `CCC(Nc1ccc(-c2nc(-c3cccnc3)no2)cc1[N+](=O)[O-])c1ccccc1` (stereo not given), the survival was 64% (inactive).

For `CCCCN(C)C(=O)CN1C(=O)c2cccnc2Oc2ccc(Cl)cc21`, the survival is 89% (inactive).

Take `CCc1ccc(Cn2c(CNS(=O)(=O)c3ccc(F)c(Cl)c3)nc3cccnc32)cc1`: the survival is 20% (active).

On to `Cc1ccc(S(=O)(=O)N(CC(=O)NCCc2ccc(Cl)cc2)c2ccccc2C)cc1`, for which the survival is 49% (active).

On to `COc1cccc(CNC(=O)c2nnn(CC(=O)Nc3cc(Cl)ccc3C)c2N)c1`, for which the survival was 25% (active).

Take `COc1ccc(CCNC(=O)c2ccc3c(c2)CCN3S(=O)(=O)c2ccc(Cl)cc2)cc1`: the survival was 50% (inactive).

For the molecule `CC(C)COc1ccc(C(=O)Nc2cc(-c3ccccc3)no2)cc1`, the survival is 85% (inactive).

For `O=S(=O)(NC1CCCC1)c1ccc(Br)cc1`, the survival is 93% (inactive).

Consider `c1nc(N2CCCC2)c2c3c(sc2n1)CCC3`, for which the survival was 70% (inactive).

For `COc1ccc(CNC(=O)CCCn2nc(C)c3sc4ccccc4c3c2=O)cc1OC`, the survival was 87% (inactive).

Take `O=C(CSc1nc(-c2cccs2)nc2cc(=O)[nH]n12)Nc1ccccc1F`: the survival is 47% (active).

In the case of `CC(C)C[C@H](N)c1nnc(SCc2ccc(Cl)cc2Cl)o1`, the survival was 38% (active).

Regarding `Cc1ccc(-c2c(C(=O)NCc3ccc(F)cc3)oc(=O)c3ccccc23)cc1`, the survival was 57% (inactive).

Turning to `COc1cccc(Cc2nc3ccccc3nc2SCC(=O)Nc2cc(OC)ccc2OC)c1`, the survival was 47% (active).

Turning to `COc1cccc(-c2nc3c(C#N)c[nH]n3c2NC2CCCCC2)c1`, the survival was 72% (inactive).

Take `CCC(C)NC(=O)c1cc2c(Cl)nc3ccc(C)cc3c2s1` (stereo not given): the survival was 65% (inactive).

Turning to `O=C(NCCn1cc(SCc2cccc(F)c2)c2ccccc21)c1cccc(C(F)(F)F)c1`, the survival was 35% (active).

For `Cc1cc(N2CCC(C)CC2)nc2ccc(NC(=O)CCC(=O)N3CCN(c4ccccc4F)CC3)cc12`, the survival is 52% (inactive).

With `Fc1ccc(-n2ncc3c(NCCC4=CCCCC4)ncnc32)cc1`, the survival was 83% (inactive).

In the case of `Cc1ccc2nc(-c3cccc(NC(=O)c4cccc5c(Cl)cccc45)c3)oc2c1`, the survival is 110% (inactive).

Consider `O=C(NCc1cccc(Cl)c1)c1cc2c(s1)-c1ccccc1SC2`, for which the survival was 64% (inactive).

In the case of `O=C(O)c1c(-c2ccccc2)oc2ccc(OCc3c(F)cccc3Cl)cc12`, the survival was 29% (active).

Consider `Cc1cc(F)ccc1NC(=O)CN1C(=O)CCc2cc(S(=O)(=O)N3CCOCC3)ccc21`, for which the survival is 76% (inactive).

On to `CCOc1ccc(C(=O)Nc2nnc(S(=O)(=O)N(CC)c3ccccc3C)s2)cc1`, for which the survival is 44% (active).

Take `COc1ccc(-n2c(-c3ccccc3F)nc3c(cnn3-c3ccc(C)cc3)c2=O)cc1`: the survival is 80% (inactive).

As for `O=C(Nc1nc2n(n1)C(c1ccccc1)C=C(c1ccccc1)N2)c1ccc(Cl)c([N+](=O)[O-])c1` (stereo not given), the survival is 63% (inactive).

`COc1ccc(CNC(=O)C(C(C)C)N2Cc3ccccc3C2=O)cc1` (stereo not given): the survival is -5% (active).

`Cc1ccc2nc3c(c(Nc4ccc(C)c(C)c4)c2c1)CCC3`: the survival was 38% (active).

In the case of `COC(=O)c1ccc(Cl)cc1NC(=O)N(Cc1ccc(C)o1)C1CCN(C(C)=O)CC1`, the survival was 95% (inactive).

Take `Cc1oc(-c2ccc(Cl)cc2)nc1CS(=O)CC(=O)NCc1ccc(Cl)cc1` (stereo not given): the survival was 63% (inactive).

With `CCOCCCNC(=O)Cn1ncc2c([nH]c3ccc(C)cc32)c1=O`, the survival was 83% (inactive).

Take `CC(C)c1ccc(NS(=O)(=O)c2ccc3[nH]cc(C(=O)NC4CCCCC4)c(=O)c3c2)cc1`: the survival was 14% (active).

Consider `Cc1noc2ncnc(N3CCCC(C(=O)NCCC(C)C)C3)c12` (stereo not given), for which the survival was 88% (inactive).

For the molecule `CCc1nc2ccc(C(=O)NCCc3ccccc3OC)cc2nc1CC`, the survival was 73% (inactive).

Regarding `Cc1cc(SCC(=O)Nc2ccc(Cl)cc2)nc2ccccc12`, the survival is 65% (inactive).

On to `O=C1C2=C(Nc3ccccc3SC2c2ccc(C(F)(F)F)cc2)c2ccccc21` (stereo not given), for which the survival was 16% (active).

Regarding `COc1ccc(NC(=O)CCNS(=O)(=O)c2cccc3nonc23)cc1`, the survival is 50% (active).

Consider `COc1ccc(CCNc2nc(-c3ccc(OC)c(OC)c3)cc(C(F)(F)F)n2)cc1OC`, for which the survival was 4% (active).

With `CCOC(=O)c1c(C)n(-c2ccccc2)c2ccc(OC(=O)c3ccccc3Cl)cc12`, the survival was 54% (inactive).

On to `CCOC(=O)Cc1c(C)nc2cc(C)nn2c1C`, for which the survival was 98% (inactive).

As to `CC1=C(C(=O)Nc2cccc(C(F)(F)F)c2)C(c2ccccn2)n2ncnc2N1` (stereo not given), the survival was 102% (inactive).

On to `Cc1ccccc1NC(=O)c1c(C)oc2ccc(O)c(CN3CCN(C)CC3)c12`, for which the survival is 77% (inactive).

For the molecule `O=S1(=O)N=C(Nc2cccc(C(F)(F)F)c2)c2ccccc21`, the survival was 53% (inactive).

With `CC(CNC(=O)CCc1cn(Cc2ccccc2Cl)c2ccccc12)c1ccccc1` (stereo not given), the survival was 66% (inactive).

For `N#Cc1ccccc1NC(=O)CNCC1CCCO1` (stereo not given), the survival was 76% (inactive).

On to `COc1ccc(N2CCN(c3cc(C)nc4nc(-c5ccc(C)cc5)nn34)CC2)cc1`, for which the survival is 53% (inactive).

For the molecule `O=C(/C=C/c1cn(CC(O)CN2CCc3ccccc32)c2ccccc12)c1ccc(Br)cc1` (stereo not given), the survival was 68% (inactive).

Regarding `COc1ccc2c(c1)c1c(c(=O)n(-c3cccc(C)c3)c(=O)n1Cc1cccc(Cl)c1)n2C`, the survival was 84% (inactive).

Consider `CCCC(=O)Nc1cccc(-c2nc3ncccc3o2)c1`, for which the survival is 66% (inactive).

Regarding `CCC(C)NC(=O)c1sc2nc(C)c(C(=O)Nc3ccc(C)cc3C)c(-c3ccc(NC(C)=O)cc3)c2c1N` (stereo not given), the survival is 88% (inactive).

In the case of `OCCN(Cc1ccccc1)Cc1ccccc1O`, the survival was 102% (inactive).

With `CC(=O)N1CCc2cc(S(=O)(=O)NC(Cc3ccccc3)C(=O)NCc3ccccc3)ccc21` (stereo not given), the survival is 79% (inactive).

As to `COc1ccc(OC)c2sc(N3CCN(C(=O)CCS(=O)(=O)c4ccc(F)cc4)CC3)nc12`, the survival was 94% (inactive).

For `CCC(=O)N1CCc2cc(Br)cc(S(=O)(=O)CCC(=O)Nc3ccc(C)c(F)c3)c21`, the survival was 86% (inactive).

On to `CN(Cc1ccc(F)cc1)S(=O)(=O)c1nnc(NC(=O)c2ccccc2Cl)s1`, for which the survival was 85% (inactive).

As to `CCOc1ccc(CNC(=O)c2cc3ccccn3n2)cc1OC`, the survival was 74% (inactive).

Regarding `O=C1CC(c2ccccc2)Cc2[nH]c(=O)c(C(=O)Nc3ccc(F)cc3)cc21` (stereo not given), the survival was 101% (inactive).

For the molecule `CN(C)c1ccc(C(=O)Nc2c(C(=O)NC(C)(C)C)oc3ccccc23)cc1`, the survival is 57% (inactive).

In the case of `CCOC(=O)c1cc2c(=O)n3ccccc3nc2n(CC2CCCO2)c1=NC(=O)c1ccccc1Br` (stereo not given), the survival was 47% (active).

For the molecule `CCCC(CCC)C(=O)Nc1ccc(NC(=O)c2ccco2)cc1`, the survival was 98% (inactive).

Regarding `Cc1c(C(=O)Nc2cccc(Cl)c2)oc2ccc(S(=O)(=O)N(C)C3CCCCC3)cc12`, the survival was 71% (inactive).

Turning to `Cc1ccc(CN2CCSc3ccc(C(=O)Nc4ccc(C)cc4)cc32)cc1`, the survival is 105% (inactive).

Consider `Cc1ccc(C(=O)Nc2ccc(Br)cc2)cc1S(=O)(=O)NCc1ccccc1`, for which the survival is 83% (inactive).

As for `CCCCNc1nc2c(S(=O)(=O)c3ccc(Br)cc3)nnn2c2ccsc12`, the survival is 74% (inactive).

On to `CCC(=O)/C=C1/Sc2ccc(C)cc2N1CC`, for which the survival is 97% (inactive).

Turning to `CCc1nc2ccccc2n1CCCCOc1ccc(C)cc1`, the survival was 1% (active).

As to `CC(=O)Nc1c(C)nn(-c2ccccc2)c1N1CCC(C(=O)NCc2ccc(F)cc2)CC1`, the survival is -1% (active).

Regarding `COc1ccc(Cl)cc1N/C=C(/C#N)c1nc2ccccc2n1C`, the survival was 82% (inactive).

On to `CC(C)Oc1ccc(CNS(=O)(=O)c2csc(C(N)=O)c2)cc1`, for which the survival is 101% (inactive).

`Cc1ccc(S(=O)(=O)Nc2cc3c(C(=O)OCc4ccccc4)c(C)oc3c3ccccc23)c(C)c1`: the survival was 56% (inactive).

`CCOc1ccc(CCNC(=O)CCCn2c(=O)c3cccn3c3cccnc32)cc1OCC`: the survival is 93% (inactive).

On to `Cc1ccc(C)c(N2CCN(C(=O)Cn3cnc4nc5c(cc4c3=O)CCCC5)CC2)c1`, for which the survival is 87% (inactive).

With `Cc1ccc(-n2nc3cc(C)c(NC(=O)c4ccc(-c5ccccc5)o4)cc3n2)cc1`, the survival was 46% (active).

For `Cc1ccc2c(CC(=O)Nc3c(C(=O)Nc4cccc(Cl)c4)oc4ccccc34)coc2c1C`, the survival is 62% (inactive).

Turning to `CN(C(=O)CSc1nc2ccc(NC(=O)c3ccccc3F)cc2s1)c1ccccc1`, the survival was 103% (inactive).

With `CC1CCCN(c2nc3c(-c4ccc(Cl)cc4)nnn3c3ccccc23)C1` (stereo not given), the survival is 87% (inactive).

As to `COc1ccc(S(=O)(=O)N2CCC(Oc3ccc(-n4cnnn4)cc3)CC2)cc1`, the survival was 90% (inactive).

On to `Cc1ccc(Cl)cc1Nc1nn2c(=O)c3ccc(C(=O)NC4CCC(C)CC4)cc3nc2s1` (stereo not given), for which the survival was 100% (inactive).

In the case of `Cc1cc2ncn(CCC(=O)NC(C)(C)C)c2cc1C`, the survival is 95% (inactive).
